About 83,000 compounds went through this panel and 20% of them were active in at least one assay; those are over-represented in the sample as a whole.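 96-well plates, one dose, 48 hours. Percent growth reported; active if below 10.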 Calls of active or inactive are those of the source.
System: OVCAR-5 ovarian
Assay: NCI-60 one-dose screen, 48 h (100 = growth as untreated, 0 = no growth, -100 = all killed)
Settings: 10 µM unless noted

| Compound | growth |
| --- | --- |
| COc1ccc(Cn2cc3c(c2-c2ccccc2)CCc2cnoc2-3)cc1OC | 75.6% (inactive) |
| Cc1ccc2c(O)c(O)cc(NC(C)CCCN)c2n1 (stereo not given) | 87.4% (inactive) |
| CC(C)(C)c1ccc([I+]c2ccc(C(C)(C)C)cc2)cc1 | 49.6% (inactive) |
| COC(=O)/C(Br)=C/c1c[nH]c2ccc(Br)cc12 | 72.3% (inactive) |
| COC(=O)c1ccc2[nH]c(O)c(C(=Nc3ccc(N(C)C(=O)CN4CCN(C)CC4)cc3)c3cccc(OC)c3)c2c1 | 33.8% (inactive) |
| C#CCCCCCCC[C@@H]1OC(=O)[C@H]([C@@H](C)CC)NC(=O)[C@@H]([C@@H](C)CC)NC(=O)CC(=O)[C@@H]1C | 88% (inactive) |
| COC(=O)c1ccc2[nH]c(O)c(C(=Nc3ccc(N(C)C(=O)CN4CCN(C)CC4)cc3)c3ccc(C)cc3)c2c1 | 29.7% (inactive) |
| COC(=O)C(C)[C@H]1CC[C@@H]2[C@]1(C)CC=C1[C@]23C=C[C@]2(C[C@@H](OC(C)=O)CC[C@]12C)C(C(=O)OC)C3C(=O)OC (stereo not given in full) | 109% (inactive) |
| Cc1nc2c(nnn2-c2ccccc2)c2nc(-c3ccccc3)oc(=O)c12 | 105% (inactive) |
| CC(O)C(N)=O (stereo not given) | 101% (inactive) |
| Nc1nc2c(c3cnccc13)C(c1cccc(Cl)c1)Cc1cnccc1-2 (stereo not given) | 40.4% (inactive) |
| CC(=O)OCC1O[C@@H](OC(C)=O)[C@@H](NC(=O)NS(=O)(=O)c2ccccc2)C(OC(C)=O)[C@@H]1OC(C)=O (stereo not given in full) | 108% (inactive) |
| CCOC(=O)c1ccc2n1CCCc1cnc(NC(C)=O)nc1-2 | 94.1% (inactive) |
| CCCCCCCCCCCCCCCCCC1=NCCN1CCNC(C)=O | 91.7% (inactive) |
| Clc1ccc(N/N=C(/c2ccccc2)c2ccccn2)nc1 | 49.3% (inactive) |
| COc1ccc(-n2nnnc2-c2cn[nH]c2C(F)(F)F)cc1 | 108% (inactive) |
| COc1cc2ncnc(-n3ncc4cc(NC(=O)Nc5ccc(Cl)c(Cl)c5)ccc43)c2cc1OC | -33.1% (active) |
| CCOC(=O)c1c(C)oc2ncnc(Nc3ccc(C(=O)NCCc4ccccc4)cc3)c12 | 110% (inactive) |
| CC(=O)/C(=C/c1ccc(-c2ccccc2)cc1)C(=O)c1ccccc1 | 106% (inactive) |
| N=C(N)c1ccc(-c2ccc(-c3ccc(F)cc3)s2)cc1 | -87.4% (active) |

| Compound | growth |
| --- | --- |
| NC(=O)CC(NC(=O)COc1ccc(Cl)cc1Cl)C(=O)O (stereo not given) | 105% (inactive) |
| Cc1nc(NC(=O)NC2CCCCC2)sc1C(=O)NN | 102% (inactive) |
| CCOC(=O)C1=C(C(F)(F)F)NC(=S)NC1CN1C(=O)c2ccccc2C1=O (stereo not given) | 95.7% (inactive) |
| NC(=O)c1c(Nc2ccccc2)nn2cc(-c3nc4ccccc4s3)c(N)nc12 | 104% (inactive) |
| O=C(/C=C/c1ccc(Br)cc1)c1ccccc1 | 113% (inactive) |
| Cc1c(O)c(N=Nc2ccc(C(=O)O)c(O)c2)c2ccccc2c1O | 25.5% (inactive) |
| COc1ccc2c(c1)/C(=C/c1c(-c3cc(OC)c(OC)c(OC)c3)nc3sccn13)C(=O)N2 | 85.2% (inactive) |
| CCOC(=O)c1cc(C(=O)c2ccc(Br)cc2)n2cc(C)cc(C)c12 | 115% (inactive) |
| COc1cccc(Cn2cc3c(c2)-c2oncc2CC3)c1 | 42.6% (inactive) |
| CCCCCSc1ccc2nc(NC(=O)OCC)sc2c1 | 64.3% (inactive) |
| COc1ccc(C2C3(C#N)C(N)=NC(=C(C#N)C#N)C23C#N)cc1OC (stereo not given) | 93.3% (inactive) |
| CCCCCCCCCCCCCCCC[n+]1cccc(C#N)c1 | 79.7% (inactive) |
| CC(C)OC(=O)c1ccc2n1CCCc1cnc(Nc3ccccc3)nc1-2 | 93.8% (inactive) |
| COc1cc(Cn2ccc3c2-c2oncc2CC3)cc(OC)c1 | 57% (inactive) |
| COC(=O)c1ccc(C(=Nc2ccc(N(C)C(=O)CN3CCN(C)CC3)cc2)c2c(O)[nH]c3ccc(C(=O)OC)cc23)cc1 | 69.7% (inactive) |
| COc1cccc2c1nc1cccc(OC)c1[n+]2[O-] | 23.3% (inactive) |
| CC(=O)NNC(=O)c1sc(NC(C)=O)nc1C | 97% (inactive) |
| CCOC(=O)NNc1[nH]c(-c2ccc(OC)cc2)cc1C#N | 87.7% (inactive) |
| COc1cc(N)c2nccc(C)c2c1OC | 107% (inactive) |
| CCOC(=O)c1c2c(cn1Cc1ccccc1)-c1oncc1CC2 | 88.3% (inactive) |

Reference: PubChem BioAssay (NCI)
